What is called inhibition is the drop in the measured response relative to a control, in per cent.

Values joined by “and” are separate entries in the source; they are usually repeats but may differ in a detail not shown here. Identical values can stand only once. Hit rate of the full screen: of about 340,000 compounds, about 3,300 (0.97%) were called active.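 How the source made its calls: active means inhibition above the mean over all tested compounds plus 3 SD (cut at about 30% in these data); inactive means the rest.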 Only a selection was taken, and actives are over-represented in it overall.

In the experiment the target is Platelet-activating factor acetylhydrolase 2, cytoplasmic (Homo sapiens) (UniProt Q99487). In words: PAFAH2 enzyme inhibitors, primary screen, biochemical, fluorescence polarization, human (AID 492956).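 Further: inhibitors block probe labeling of enzyme so polarization drops; 0% = enzyme with DMSO and 100% = wells lacking PAFAH2 protein.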 The following applies: recombinant PAFAH2, FP-rhodamine activity probe, at 3.39 µM, hits give high values. On the technique in general: Polarisation of emitted light reports the rotation of a fluorescent probe.
On to `Nc1nnnn1/N=C/c1cc([N+](=O)[O-])ccc1O`, for which the inhibition was -12.5% (inactive). The same measure for `Cc1ccc2[nH]c(=O)c(CN3CCCCC3)c(-c3ccccc3)c2c1`: 6.01% (inactive); for `OC(CN1C2=NCCCN2c2ccccc21)c1ccc(Br)cc1` (stereo not drawn): 9.07% (inactive).

Consider `O=C(COC(=O)c1ccncc1)Nc1ccc2c(c1)OCO2`, for which the inhibition was 1.78% (inactive).

As to `C=CCOc1ccc(/C=C/C(=O)OC(C)C(=O)Nc2ccc(NC(C)=O)cc2)cc1` (stereo not drawn), the inhibition is -1.01% (inactive). For `CCc1ccc(C(=O)OCC(=O)Nc2cccc(S(=O)(=O)NC3=NCCCCC3)c2)cc1` the value was 52.3% (active); for `CC(C)c1ccc(NC(=O)COC(=O)c2ccc(CN3CCCC3=O)cc2)cc1`, 85% (active).

As to `COc1ccccc1-c1cnn2c(N3CCOCC3)cc(C)nc12`, the inhibition is -3.57% (inactive). The same measure for `O=C(COC(=O)CNS(=O)(=O)c1ccccc1)NC12CC3CC(CC(C3)C1)C2`: 1.43% (inactive); for `Cc1ccc2c(=O)oc(N(C)C)nc2c1`: 33% (active); for `CC(C)CN(C(=O)CSc1ncnc2sccc12)C1CCS(=O)(=O)C1` (stereo not drawn): -0.68% (inactive). The same measure for `CC(C)[C@H](NC(=O)N1CCn2c1nc1ccccc12)C(=O)NCc1ccc2c(c1)OCO2`: -3.27% (inactive); for `O=C(COC(=O)c1cc2c(s1)CCCC2)NCc1ccccc1Cl`: 67% (active); for `CN(C)S(=O)(=O)c1ccc(NC(=O)COC(=O)c2n[nH]c3ccccc23)cc1`: -1.53% (inactive). Consider `O=C(Nc1ccc(C2CC2(Cl)Cl)cc1)c1cccc([N+](=O)[O-])c1` (stereo not drawn), for which the inhibition is -4.09% (inactive). As to `CC(=O)c1c(N2CCN(c3ccc(F)cc3)CC2)nc(=S)n(-c2ccccc2)c1C`, the inhibition was -5.81% (inactive). Take `O=C(O)CCSc1nnc(-c2ccccc2)n1-c1ccccc1`: the inhibition is -1.18% (inactive). Consider `CCO[C@@H]1OC(C(=O)NCc2nc3ccccc3[nH]2)=C[C@H](C2CCCCC2)[C@H]1CCCO`, for which the inhibition was -12.7% (inactive). As for `N/C(=N\OS(=O)(=O)c1cccc([N+](=O)[O-])c1)c1ccncc1`, the inhibition was -0.37% (inactive). For `COc1cnn(-c2ccc([N+](=O)[O-])cc2)c(=O)c1Cl` the value was 5.97% (inactive). In the case of `FC(F)(F)c1nc(-c2ccccc2)ncc1-c1nnnn1-c1ccccc1`, the inhibition is 10.3% (inactive).

Take `COc1cc(C(=O)NCC2(c3ccccc3)CCCC2)ccc1OC(C)C`: the inhibition is 174% (active).

With `COC(CCN(C)C)(c1ccccc1)c1ccccc1`, the inhibition was 3.5% (inactive). The same measure for `Cc1cnc(NC(=O)CSc2c(Cl)cccc2Cl)s1`: 38.4% (active); for `Cn1c(Cn2nnc3ccccc32)nnc1SCC(=O)c1ccccc1F`: -0.21% (inactive). `CC(=O)Nc1ccc(SC[C@H](Cc2ccccc2)N2CC[C@@H](C)CCC2=O)cc1`: the inhibition is 1.61% (inactive). For `CCOc1ccc(/C=C/C(=O)OCC(=O)c2ccccc2OC)cc1OC` the value was 6.36% (inactive). The same measure for `Cc1csc(NC(=O)CSc2ccc(-c3ccc(F)cc3)nn2)n1`: 1.11% (inactive); for `Cc1ccn2c(=O)nc(SCC(=O)NCc3ccc4c(c3)OCO4)nc2c1`: -12.4% (inactive); for `NS(=O)(=O)c1ccc(NS(=O)(=O)/C=C/c2ccccc2)cc1`: 4.92% (inactive).

Consider `CC(C)C1C2=C(CC(C)(C)CC2=O)ON1c1ccccc1` (stereo not drawn), for which the inhibition was -5.16% (inactive). For `O=C(Nc1nnc(SCc2c(Cl)cccc2Cl)s1)C1CCCO1` (stereo not drawn) the value was 35.8% (active); for `C(#CCN1CCOCC1)CCCN1CCOCC1`, 6.41% (inactive); for `OCC[C@H]1C[C@H](O)[C@@H](O)[C@]2(Cc3ccccc3CO2)O1`, 8.82% (inactive).

Regarding `O=c1cc(O)c(-c2cccc(C(F)(F)F)c2)c(Cl)[nH]1`, the inhibition was -1.33% (inactive). Take `O=C(Cc1ccc(S(=O)(=O)N2CCOCC2)s1)NCCC(c1ccccc1)c1ccccc1`: the inhibition was 3.55% (inactive). With `O=C1NC(c2ccc(-c3ccccc3[N+](=O)[O-])o2)C(C(=O)c2ccc(Cl)cc2)C(O)(C(F)(F)F)N1` (stereo not drawn), the inhibition was 1.45% (inactive). For `CCOc1ccc(NC(=O)COc2ccc(C(=O)NC3CCCc4ccccc43)cc2OC)cc1` (stereo not drawn) the value was -2.16% (inactive); for `O=C(CCN1CCN(C/C=C/c2ccccc2)CC1)Nc1cccc(F)c1`, -0.13% (inactive); for `CCOc1cccc(/C=N/N2C(=O)CSC2=S)c1O`, 21.4% (inactive).

For `CC1CCCCC1NC(=O)CO/N=C/c1ccc(OC(F)F)cc1` (stereo not drawn), the inhibition is 5.23% (inactive). For `CCc1c(SCCC(=O)O)nc2ccccc2c1C` the value was 33% (active); for `O=C(NCc1ccccc1)C1C(=O)N(Cc2ccccc2)C(=O)C1C1(O)CCCC1` (stereo not drawn), 3.41% (inactive). For `Cc1ccsc1C(=O)OCC(=O)NCCc1ccccc1` the value was 25.5% (inactive); for `Cc1ccc(NC(=O)C2CCCN2C(=O)OCc2ccccc2)cc1C` (stereo not drawn), -10.9% (inactive). With `Cc1cc(C)cc(NC(=O)c2cccc(NC(=O)C3C4CC5OC(=O)C3C5C4)c2)c1` (stereo not drawn), the inhibition is 6.12% (inactive).

As to `O=C(ON=C1CCN(S(=O)(=O)c2ccccc2)CC1)c1ccc(Cl)cc1`, the inhibition was 86.6% (active).

`O=[N+]([O-])c1ccc(C=Nc2ccc(Cl)cc2Cl)s1`: the inhibition was 63.8% (active).

In the case of `CC(=O)Oc1ccc2c(=O)oc(-c3ccc([N+](=O)[O-])cc3)nc2c1`, the inhibition was 29.4% (inactive).

Take `O=C(O)c1ccc(NN=CC2=C(N3CCOCC3)/C(=C/c3ccccc3)CC2)cc1`: the inhibition was 1.44% (inactive).

Turning to `COc1ccc(CCNC(=O)CN(C)S(=O)(=O)c2ccc3nc(C)sc3c2)cc1OC`, the inhibition is -0.36% (inactive). Consider `CONc1nc2nonc2nc1NOC`, for which the inhibition is 5.98% (inactive). The same measure for `COC(=O)C1CCN(C(=O)c2ccc3oc(Cc4ccc(Cl)cc4)nc3c2)CC1`: -2.24% (inactive); for `O=C(NNC(=O)c1ccccc1O)c1ccccc1O`: 39% (active); for `COc1cc(C(=O)NN(CCC#N)C2=NS(=O)(=O)c3ccccc32)cc(OC)c1OC`: 4.52% (inactive). Take `COc1cc(NC(=O)COC(=O)c2cnc(C)cn2)c(C)cc1[N+](=O)[O-]`: the inhibition is 4% (inactive). Take `O=C(c1cccnc1)N(c1cc2sc(=O)oc2c2ccccc12)S(=O)(=O)c1ccccc1`: the inhibition was 36.6% (active).

Take `CCN(CC)S(=O)(=O)c1ccc2nc(CSc3nnnn3-c3ccc(O)cc3)[nH]c2c1`: the inhibition is -3.11% (inactive). The same measure for `CCCCn1c(N)c(N(Cc2ccccc2OC)C(=O)COc2cc(C)ccc2Cl)c(=O)[nH]c1=O`: -1.09% (inactive). For `CCC1OC(c2ccc([N+](=O)[O-])cc2)=Nc2ccccc21` (stereo not drawn) the value was 33.1% (active). For `CN(C)C(=O)c1ccc(NC(=O)COC(=O)c2cc3c(s2)CCCCC3)cc1` the value was 22.8% (inactive).

Regarding `Cc1oc2cc([N+](=O)[O-])c(O)c([N+](=O)[O-])c2c1C(=O)c1ccc(Br)cc1`, the inhibition was 8.04% (inactive). For the compound `CCOC(=O)C1CCCN(Cc2nc(N)nc(Nc3ccc(C)cc3)n2)C1` (stereo not drawn), the inhibition is 3.45% (inactive). For `CCc1ccc(C(=O)COC(=O)c2ccco2)cc1`, the inhibition was 9.26% (inactive). For `CC(C)C(=O)NCC(c1cccs1)S(=O)(=O)c1ccc(F)cc1` (stereo not drawn) the value was -6.08% (inactive); for `O=C(O)Cc1csc(-c2cccc(Oc3ccccc3)c2)n1`, 3.06% (inactive) and 0.17% (inactive); for `CC1CCc2sc(C(=O)N/N=C/C3CCCCC3)cc2C1` (stereo not drawn), 0.32% (inactive). Turning to `NC(=O)COc1ccccc1C(=O)NC12CC3CC(CC(C3)C1)C2`, the inhibition was 6.96% (inactive). With `COCCNC(=O)NC(=O)COC(=O)C1(c2ccc(Cl)cc2)CC1`, the inhibition was 13% (inactive). As to `COc1ccc(Nc2nc(N)nc(CSC(=S)N3CCC(C)CC3)n2)cc1`, the inhibition is 5.5% (inactive). For `COCCNC(=O)Nc1ccc2nc(-c3ccco3)c(-c3ccco3)nc2c1`, the inhibition was 35.8% (active). For `CCN(C(=O)COC(=O)c1sccc1C)c1c(N)n(Cc2ccccc2)c(=O)[nH]c1=O` the value was -2.58% (inactive); for `O=C(c1ccc(F)cc1)N1CCCC(C(=O)N2CCCCC2)C1` (stereo not drawn), -1.35% (inactive).

On to `C=CCN(CC=C)C(=O)COC(=O)c1n[nH]c2ccccc12`, for which the inhibition was 3.36% (inactive). For `CC(NC(=O)c1ccccc1)C(=O)Nc1ccccc1` (stereo not drawn) the value was -1.79% (inactive); for `COc1cc(C(=O)NCc2nnc(SCC(=O)Nc3nc4ccc(C)cc4s3)o2)cc(OC)c1OC`, 4.41% (inactive); for `COc1cc(C)c(C)cc1S(=O)(=O)N1CCCc2ccccc21`, -5.07% (inactive). For the compound `Cc1c(Cl)cnc(NC(=O)COC(=O)C2CCCC2)c1Cl`, the inhibition was 37.6% (active).

As to `Cc1ccc(NS(=O)(=O)c2cn(C)c(=O)n(C)c2=O)c(C)c1`, the inhibition was 1.4% (inactive). For `CCCCN1Cc2c(nc3cc(-c4ccccc4)[nH]n3c2=O)C1=O` the value was 40.2% (active). In the case of `C[C@@H]1CC[C@]2(O[C@@H](CCO)C[C@H](O)[C@H]2O)O1`, the inhibition is -8.93% (inactive).

Regarding `CCN(CC)c1ccc(C(=O)OCC(=O)c2ccco2)cc1`, the inhibition was 35.1% (active).

`NC(=O)c1ccc(NC(=O)COC(=O)c2ccc([N+](=O)[O-])cc2)cc1`: the inhibition was 0.64% (inactive).

For `O=C(CN1C(=O)NC2(CCOc3ccccc32)C1=O)NCc1ccc(F)cc1` (stereo not drawn), the inhibition is -2.58% (inactive).

In the case of `C/C=C/C(=O)OCC(=O)Nc1ccc(F)cc1Cl`, the inhibition is 26% (inactive). The same measure for `Cc1cc(OCC(=O)NCC(O)c2ccccc2)c2c(C)c(C)c(=O)oc2c1` (stereo not drawn): 0.4% (inactive); for `O=C(OCc1cn(-c2ccc(Cl)c(Cl)c2)nn1)c1ccccc1Cl`: 44.2% (active). For `O=C(OCC(=O)N1CCCCC1)c1ccc(OC(F)(F)F)cc1` the value was 5.16% (inactive). For `Cc1cc(=O)n2nc(N3CCCC3C(=O)NCCCN3CC(C)CC(C)C3)sc2n1` (stereo not drawn) the value was -2.55% (inactive); for `Cc1ccc(C(=O)OCC(=O)N2CCCCCC2)cc1S(=O)(=O)N1CCOCC1`, 10.7% (inactive). Turning to `COc1ccc(CCNC(=O)COC(=O)C2CCCCC2)cc1`, the inhibition was 7.99% (inactive).

With `C=CCc1c(C)nc2cc(-c3ccccc3)[nH]n2c1=O`, the inhibition is 0.26% (inactive). The same measure for `Cc1ccc(NC(=O)Cc2nc(COC(=O)C(C)NS(=O)(=O)c3ccc(C)cc3)cs2)cc1` (stereo not drawn): 67.5% (active).
